“And” between values parts separate entries of the source, which are not always exact repeats. Identical values can stand only once. Results filed as inconclusive are left out. The source made the active and inactive calls. Unless noted, calls follow the shape of the dose curve; as a rule, active = well fitted curve in the direction sought with a large enough effect; inconclusive = small, poorly fitted or top-dose-only effect, or another doubt; inactive = no such curve, though single readings can be large; an effect the other way counts as inactive or inconclusive.
How the values were obtained:
[1] = Cellular Toxicity (caspase-3) HepG2 (AID 654);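 also: cells exposed to compound for 16 hours before reading; 0% = DMSO alone and 100% = caspase signal from 100 µM tamoxifen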
Outline: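 qHTS, HepG2, 1500 cells/well, complete medium; cpd 16 h 37 °C; Caspase-Glo 3/7, 20 min RT; lum. Norm: DMSO vs 100 uM tamoxifen; AC50 Hill fit.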

[2] = Cellular Toxicity (caspase-3) Jurkat (AID 655);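 also: cells exposed to compound for 16 h at 37 °C before reading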
Outline: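 Jurkat cells (5000/well) in complete medium exposed 16 h at 37 C; caspase-3/7 activity read by Caspase-Glo luminescence after 20 min at room temperature. Normalized to DMSO and 100 uM tamoxifen; AC50 from Hill fits.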

[3] = Cellular Toxicity (caspase-3) HUV-EC-C (AID 656);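 also: 0% = DMSO basal and 100% = 100 µM tamoxifen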
Outline: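 HUV-EC-C cells (1000/well) in complete medium, compound-treated 16 h at 37 °C; caspase-3/7 activity read by Caspase-Glo 3/7 luminescence. Normalized to DMSO (basal) and 100 uM tamoxifen (100%); AC50 from Hill-equation concentration-response fits.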

[4] = Cellular Toxicity (caspase-3) SHSY5Y (AID 657)
Outline: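 SH-SY5Y human neuroblastoma cells, 1500/well, exposed to compound for 16 hours at 37 °C in complete medium. Caspase-3/7 activity read by Caspase-Glo luminescence after 1 hr at room temperature, normalized to DMSO and 10 uM staurosporine; AC50 from Hill fit.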

[5] = Cellular Toxicity (caspase-3) BJ (AID 658);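 also: 0% = DMSO basal and 100% = 10 µM staurosporine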
Outline: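 BJ human foreskin fibroblasts, 1000 cells/well, treated 16 hours at 37 °C in complete medium; caspase 3/7 activity by Caspase-Glo luminescence after 1 hr at room temperature. Normalized to DMSO and 10 uM staurosporine; AC50 from Hill fits.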

[6] = Cellular Toxicity (caspase-3) MRC-5 (AID 659);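 also: 0% = DMSO basal and 100% = 10 µM staurosporine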
Outline: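 MRC-5 human normal lung fibroblasts, 1500 cells/well, treated 16 h at 37 °C in complete medium. Caspase 3/7 measured by Caspase-Glo luminescence after 1 h at room temperature. Normalized to DMSO and 10 uM staurosporine; AC50 from Hill fit.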

[7] = Cellular Toxicity (caspase-3) Mesangial (AID 660)
Outline: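 Concentration-response qHTS: compound-induced rise in caspase 3/7 luminescence in human mesangial cells after 16 h, normalized to DMSO and 100 uM tamoxifen controls.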

[8] = Cellular Toxicity (caspase-3) SK-N-SH (AID 661);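 also: 0% = DMSO basal and 100% = 10 µM staurosporine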
Outline: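 Caspase 3/7 activation is measured as a luminescence increase from aminoluciferin released by substrate cleavage in SK-N-SH cells after 16 hr compound treatment; values are AC50 from concentration-response curves.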

[9] = Cellular Toxicity (caspase-3) H-4-II-E (AID 663);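 also: cells exposed to compound for 16 hr before readout; 0% = DMSO basal and 100% = 100 µM tamoxifen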
Outline: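 Rat hepatoma H-4-II-E cells (1500/well) plated 5 hr, then exposed to compound titrations for 16 hr at 37 °C. Caspase-Glo 3/7 luminescence read after 20 min at RT; data normalized to DMSO and 100 uM tamoxifen, AC50 from Hill fits.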

[10] = Cellular Toxicity (caspase-3) Hek293 (AID 664);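 also: cells exposed to compound for 16 h at 37 °C before readout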
Outline: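 Activation of caspase-3/7 is measured as increased luminescence from cleaved peptide-aminoluciferin substrate in HEK293 cells treated 16 hours at 37 °C. AC50 values come from Hill-equation fits of concentration-response data.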

[11] = Cellular Toxicity (caspase-3) N2a (AID 665);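 also: compound exposure lasted 16 h at 37 °C before readout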
Outline: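 Plated mouse neuroblastoma N2a cells received titrated compounds for 16 h in complete medium. Caspase activity was then detected with a peptide-aminoluciferin luminescent reagent.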

[12] = Cellular Toxicity (caspase-3) NIH 3T3 (AID 666);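 also: caspase signal read after 16 h compound exposure; 0% = DMSO basal and 100% = 100 µM tamoxifen stimulation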
Outline: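 Concentration-response qHTS in NIH 3T3 mouse fibroblasts scores caspase-3/7 activation as rising luminescence after 16 hr compound exposure. Signals are scaled between DMSO-only and 100 uM tamoxifen.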

[13] = Cellular Toxicity (caspase-3) Renal Proximal Tubule (AID 667);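 also: cells exposed to compound for 16 hours at 37 °C before detection; 0% = DMSO basal and 100% = 10 µM staurosporine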
Outline: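 Freshly isolated primary rat kidney proximal tubule cells, 1000/well, treated 16 hr at 37 °C, then Caspase-Glo 3/7 luminescence after 1 hr. Normalized to DMSO and 10 uM staurosporine; AC50 from Hill fit.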

[14] = qHTS assay to identify small molecules that stimulate interleukin-8 (IL-8) secretion (AID 651758; active = well fitted activation curve with a large enough effect in the signal ratio; the % refers to the signal ratio; also: 0% is about no effect)
Outline: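 THP-1 cells (2000/well) exposed to compound 16 h at 37 C; secreted IL-8 then detected by HTRF with cryptate- and XL665-labelled anti-IL-8 antibody pair after 1-3 h at room temperature.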

[15] = molecular target: Peroxisome proliferator-activated receptor alpha (Homo sapiens) (UniProt Q07869); assay: qHTS assay for small molecule agonists of the peroxisome proliferator-activated receptor alpha (PPARalpha) signaling pathway (AID 651778); details: PathHunter PPARalpha complementation, chemiluminescence, 6 h; active compounds read high; also: % of control where 0% means no effect
Outline: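 Enzyme-fragment complementation assay in which ligand-bound PPARalpha translocates and forms an active enzyme that generates chemiluminescence. Cells were plated overnight, exposed to compound for 6 hr at 37 C, and then given detection reagent for 60 min at room temperature.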

[16] = qHTS assay for small molecule agonists of the antioxidant response element (ARE) signaling pathway measured by Nrf2-dependant transcriptional activity (AID 720636; active = well fitted curve in the direction sought with a large enough effect in the repeat runs; an effect the other way counts as inactive or inconclusive; also: % of control where 0% means no effect)
Outline: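 ARE-luc HepG2 cells carrying an Nrf2-responsive luciferase reporter, in medium with 1% dialyzed FBS, exposed to compound for 16 hr at 37 C, 5% CO2. Luminescence read 30 min after ONE-Glo addition.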

[17] = qHTS assay for small molecule antagonists of the retinoid-related orphan receptor gamma (ROR-gamma) signaling pathway - cell viability counter screen (AID 720652; active = well fitted curve in the direction sought with a large enough effect in the repeat runs; an effect the other way counts as inactive or inconclusive;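 also: CHO reporter cells with doxycycline-induced ROR-gamma expression; series mostly up to about 92 µM; compound exposure lasted 16 hr before ATP read; % is scaled to controls: 0 for no effect and ±100 for the full control effect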)
Outline: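 Cytotoxicity is quantified via intracellular ATP (CellTiter-Glo luminescence) in doxycycline-induced CHO ROR response element-luciferase reporter cells treated with compound for 16 hr at 37 C, 5% CO2.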

[18] = qHTS assay for small molecule agonists of the antioxidant response element (ARE) signaling pathway measured by Nrf2-dependant transcriptional activity - cell viability counter screen (AID 720653; active = well fitted curve in the direction sought with a large enough effect in the repeat runs; an effect the other way counts as inactive or inconclusive; also: % is scaled to controls: 0 for no effect and ±100 for the full control effect); details: ARE-bla HepG2 viability, CellTiter-Glo ATP luminescence, 16 h; active compounds read low
Outline: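 ARE-bla HepG2 cells treated with compounds for 16 h at 37C; this counter screen measures viability as intracellular ATP by CellTiter-Glo luminescence after 30 min at room temperature.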

[19] = qHTS assay for cell viability of HEK293 cells (AID 743288); details: ATP luminescence (CellTiter-Glo), 18 h, active compounds read low; also: % is scaled to controls: 0 for no effect and ±100 for the full control effect; nearly all actives have a fitted effect of over 50% in size
Outline: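 Parental HEK293 cells, 2,000 per well, preincubated at least 5 h at 37 C, then exposed to compounds in DMSO for 18 h at 37 C. Viability by CellTiter-Glo ATP luminescence after 30 min at room temperature.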

[20] = qHTS assay for cell viability of the p53RE-bla HCT-116 cell line (AID 743292); also: potency is read from the fitted curve at half-maximal effect; nearly all actives have a fitted effect of over 55% in size
Outline: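 CellSensor p53RE-bla HCT-116 cells (4,000/well) pre-incubated 5 h at 37 C, then exposed to compounds in DMSO for 16 h at 37 C. Viability read as ATP content by CellTiter-Glo luminescence after 30 min at room temperature.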

Peroxisome proliferator-activated receptor alpha (Homo sapiens), sequence (Q07869 whole entry, looked up, the tested form may be a part): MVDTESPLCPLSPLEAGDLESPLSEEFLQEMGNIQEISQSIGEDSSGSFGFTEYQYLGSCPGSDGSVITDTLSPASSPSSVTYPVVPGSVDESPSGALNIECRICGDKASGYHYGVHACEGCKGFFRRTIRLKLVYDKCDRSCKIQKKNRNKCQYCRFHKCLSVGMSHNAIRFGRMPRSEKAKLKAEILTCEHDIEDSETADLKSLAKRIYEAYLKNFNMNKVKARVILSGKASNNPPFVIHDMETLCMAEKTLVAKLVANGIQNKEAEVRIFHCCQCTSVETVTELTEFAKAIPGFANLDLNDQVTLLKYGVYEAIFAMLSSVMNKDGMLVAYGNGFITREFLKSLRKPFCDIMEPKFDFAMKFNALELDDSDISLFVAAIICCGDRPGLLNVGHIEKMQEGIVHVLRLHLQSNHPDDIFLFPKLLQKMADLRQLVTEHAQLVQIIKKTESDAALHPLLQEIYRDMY

CC(C)(c1cc(Br)c(O)c(Br)c1)c1cc(Br)c(O)c(Br)c1
active: Potency [20] 44.7 µM
inactive: outcome [1] | outcome [2] | outcome [3] | outcome [4] | outcome [5] | outcome [6] | outcome [7] | outcome [8] | outcome [9] | outcome [10] | outcome [11] | outcome [12] | outcome [13] | outcome [14] | max response [15] -7.23% and -3.95% and -1.86% | outcome [16] | outcome [17] | max response [18] 4.4% and -1.06% and -0.187% | max response [19] 5.04% and -1.46% and -3.35%

From PubChem BioAssay (NCATS)
